# Experimental data published in PubChem BioAssay (EPA / NIEHS).
# Values joined by “and” are separate entries in the source; they are usually repeats but may differ in a detail not shown here. Equal entries are not always repeated. Active and inactive are the calls of the source. The calls were made as follows: active = hit-call score of the fitted dose curve at least 0.9, where 1 is the maximum; inactive = score below 0.9.
# Tests used:
# Conditions in all cases: primary human HUVEC with PBMC; actives raise or lower the signal
# [1] = read-out: Interleukin-1 alpha (IL1a), IL1A (gene 3552); assay: BSK_LPS_IL1a: BioMAP Diversity Plus: LPS Assay for Interleukin-1 alpha (IL1a) Biomarker Activity (AID 2283080)
# In short: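 Human umbilical vein endothelial cells co-cultured with PBMC and stimulated with LPS; IL-1a measured by ELISA 24 h after dosing. Bidirectional fitting against DMSO; cytotoxicity checked by SRB staining in parallel cultures.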
# [2] = read-out: Monocyte Chemoattractant Protein-1 (MCP1), CCL2 (gene 6347); assay: BSK_LPS_MCP1: BioMAP Diversity Plus: LPS Assay for Monocyte Chemoattractant Protein-1 (MCP1) Biomarker Activity (AID 2283081);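 as to AC50: secreted MCP-1 protein quantified by ELISA in culture supernatant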
# In short: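 Human umbilical vein endothelial cells co-cultured with PBMC, LPS-stimulated; secreted MCP-1 measured by ELISA 24 h after compound addition. Bidirectional curve fitting against DMSO baseline; SRB total-protein staining in parallel cultures for cytotoxicity.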
# [3] = BSK_LPS_PGE2: BioMAP Diversity Plus: LPS Assay for Prostaglandin E2 (PGE2) Biomarker Activity (AID 2283082);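 as to AC50: secreted prostaglandin E2 measured by ELISA in LPS-stimulated co-culture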
# In short: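 LPS-activated HUVEC/PBMC co-culture; cmpd dosed, 24 h; PGE2 by ELISA; bidirectional fit vs DMSO; SRB (0.1%, TCA-fixed, 560 nm) in parallel plates for overt cytotox.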
# [4] = read-out: Macrophage colony-stimulating factor (MCSF), CSF1 (gene 1435); assay: BSK_LPS_MCSF: BioMAP Diversity Plus: LPS Assay for Macrophage colony-stimulating factor (MCSF) Biomarker Activity (AID 2283083)
# In short: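 HUVEC–PBMC co-culture, M-CSF measured by ELISA 24 h after chemical dosing. Fitted in both directions relative to DMSO as negative control; overt cytotoxicity assessed by SRB total-protein staining in parallel cultures.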
# [5] = read-out: Tissue Factor, F3 (gene 2152); assay: BSK_LPS_TissueFactor: BioMAP Diversity Plus: LPS Assay for Tissue Factor Biomarker Activity (AID 2283084)
# In short: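 Human umbilical vein endothelial cells co-cultured with PBMC were dosed with compound. Cell-surface CD142 was measured by ELISA 24 h later. Activity was fitted bidirectionally against DMSO, with SRB total-protein staining in parallel cultures for cytotoxicity.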
# [6] = read-out: Tumor necrosis factor (Homo sapiens) (UniProt P01375); assay: BSK_LPS_TNFa: BioMAP Diversity Plus: LPS Assay for Tumour Necrosis Factor alpha (TNFa) Biomarker Activity (AID 2283085);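 as to AC50: TNFa protein level quantified by ELISA in the co-culture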
# In short: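 Read-out is ELISA of TNFa in primary human endothelial cell–PBMC co-cultures at 24 h after compound. Activity in either direction was fitted against DMSO.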
# [7] = read-out: Vascular cell adhesion molecule 1 (VCAM1), VCAM1 (gene 7412); assay: BSK_LPS_VCAM1: BioMAP Diversity Plus: LPS Assay for Vascular cell adhesion molecule 1 (VCAM1) Biomarker Activity (AID 2283086)
# In short: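 HUVEC + PBMC co-culture, LPS system; compound 24 h; VCAM-1 by ELISA; bidirectional fit vs DMSO control; parallel SRB (0.1%, TCA-fixed, 560 nm) for cytotoxicity.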
# [8] = read-out: CD38, CD38 (gene 952); assay: BSK_SAg_CD38: BioMAP Diversity Plus: SAg Assay for CD38 Biomarker Activity (AID 2283087)
# In short: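 Human HUVEC plus PBMC co-culture stimulated with superantigen; CD38 measured by ELISA 24 h after chemical dosing. Fluorescence read-out, bidirectional fit against DMSO; cytotoxicity tracked in parallel by SRB and Alamar Blue.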
# [9] = read-out: CD40, CD40 (gene 958); assay: BSK_SAg_CD40: BioMAP Diversity Plus: SAg Assay for CD40 Biomarker Activity (AID 2283088)
# In short: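 HUVEC plus PBMC co-culture, superantigen-activated, with CD40 read by ELISA 24 h after dosing. Curves fitted in both directions against DMSO. Overt cytotoxicity checked by parallel SRB total-protein staining.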
# [10] = read-out: CD69, CD69 (gene 969); assay: BSK_SAg_CD69: BioMAP Diversity Plus: SAg Assay for CD69 Biomarker Activity (AID 2283089);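 as to AC50: cell surface CD69 protein quantified by ELISA with fluorescence detection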
# In short: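 Primary human vascular co-culture (umbilical vein endothelium with peripheral blood mononuclear cells) exposed to test chemical for 24 h. CD69 levels quantified by fluorescence ELISA; DMSO served as negative control for bidirectional fitting.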
# Chain of Tumor necrosis factor (Homo sapiens) (P01375 whole entry, looked up): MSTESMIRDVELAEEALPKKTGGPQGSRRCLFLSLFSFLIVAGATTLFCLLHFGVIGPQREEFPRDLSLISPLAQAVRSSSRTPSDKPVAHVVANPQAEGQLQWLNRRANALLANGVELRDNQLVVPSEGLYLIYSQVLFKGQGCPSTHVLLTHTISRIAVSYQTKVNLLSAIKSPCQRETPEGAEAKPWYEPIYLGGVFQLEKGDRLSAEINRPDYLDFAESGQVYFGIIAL
Compound,outcome [1],outcome [2],outcome [3],AC50 [4],outcome [5],outcome [6],outcome [7],AC50 [8],outcome [9],outcome [10],AC50 [1],AC50 [2],AC50 [3],AC50 [5],AC50 [6],AC50 [7],AC50 [9],AC50 [10],outcome [4],outcome [8]
c1ccc2sc(SSN3CCOCC3)nc2c1,inactive,inactive,inactive,12.2 µM (active),inactive,inactive,inactive,20 µM (active),inactive,inactive,,,,,,,,,,
CC/C=C\C/C=C\C/C=C\CCCCCCCC(=O)OC,,,,17.5 µM (active),,,,15.1 µM (active),,,13.9 µM (active),30.6 µM (active),5.75 µM (active),12.6 µM (active),13.7 µM (active),27.3 µM (active),14.8 µM (active),21.6 µM (active),,
C=CC(=O)OCCCCCCOC(=O)C=C,,,,5.31 µM (active),,,,3.8 µM (active),,,8.11 µM (active),4.29 µM (active),2.13 µM (active),9.18 µM (active),3.96 µM (active),5.81 µM (active),11 µM (active),2.98 µM (active),,
CCCCCCCCC(CO)CCCCCC (stereo not given),inactive,inactive,inactive,,inactive,inactive,inactive,,inactive,inactive,,,,,,,,,inactive,inactive
Clc1cc(Cl)c(Cl)c(Cl)c1Cl,,inactive,inactive,,inactive,inactive,inactive,,inactive,inactive,16.2 µM (active),,,,,,,,inactive,inactive
c1ccc2c(c1)[nH]c1ccccc12,inactive,inactive,inactive,,inactive,inactive,inactive,,inactive,inactive,,,,,,,,,inactive,inactive
CC(c1cc(C(C)(C)C)cc(C(C)(C)C)c1O)c1cc(C(C)(C)C)cc(C(C)(C)C)c1O,inactive,inactive,inactive,,inactive,inactive,inactive,,inactive,inactive,,,,,,,,,inactive,inactive
C=CC(=O)OCCCCCCCC(C)C,inactive,inactive,inactive,,inactive,inactive,inactive,,inactive,inactive,,,,,,,,,inactive,inactive
C=C(C)C(=O)OCCCCCCCCCCCC,inactive,inactive,inactive,,inactive,,inactive,,inactive,inactive,,,,,32.6 µM (active),,,,inactive,inactive
O=C(Cl)c1c(Cl)c(Cl)c(C(=O)Cl)c(Cl)c1Cl,inactive,inactive,inactive,,inactive,inactive,inactive,,inactive,inactive,,,,,,,,,inactive,inactive
Oc1ccccc1Cc1ccccc1O,inactive,inactive,,,inactive,inactive,inactive,,inactive,inactive,,,2.47 µM (active) and 1.8 µM (active),,,,,,inactive,inactive
CC=C(C)C=CC=C(C)C,inactive,inactive,inactive,,inactive,inactive,,13.7 µM (active),,,,,,,,20 µM (active),6.97 µM (active),18.7 µM (active),inactive,
COc1ccc(C(=O)/C(Br)=C\C(=O)O)cc1,,,,12.8 µM (active) and 20 µM (active),,,,22.3 µM (active) and 20 µM (active),,,20 µM (active) and 17 µM (active),31.3 µM (active) and 27.4 µM (active),7.75 µM (active) and 6.87 µM (active),20 µM (active) and 14.1 µM (active),14.3 µM (active) and 28.4 µM (active),20 µM (active),20 µM (active) and 23.6 µM (active),15.6 µM (active) and 15.7 µM (active),,
CC(C)[N+](C)(CCOC(=O)C1c2ccccc2Oc2ccccc21)C(C)C,inactive,inactive,inactive,,inactive,inactive,inactive,,inactive,inactive,,,,,,,,,inactive,inactive
CC1(C)CC(O)CC(C)(C)N1[O],inactive,inactive,inactive,,inactive,inactive,inactive,,inactive,inactive,,,,,,,,,inactive,inactive
